From PubChem BioAssay
Only some compounds are listed: those with a hit (about 6.9% of all), similar ones and a draw of the others.
MCF10A rereplic: A quantitative high throughput screen for small molecules that induce DNA re-replication in MCF 10a normal breast cells; Potency, µM (doses to about 46.1 µM), inactives show top-dose activity, positive = re-replication, hits mostly activators; MCF 10A DNA re-replication, Hoechst nuclear intensity, 48 h; 350,000 tested, 2.9% active; note: potency is the fitted concentration of half-maximal effect; % of control where 0% means no effect; nearly all actives have a fitted effect of over 50% in size
SW480 rerep: A quantitative high throughput screen for small molecules that induce DNA re-replication in SW480 colon adenocarcinoma cells. 340,000 tested, 1.8% active. SW480 DNA re-replication, Hoechst DNA content imaging, 48 h. Potency, µM (titrated, usually from 46.1 µM), for the others: at the top dose re-replication activation, hits mostly activators. AID 624297, 2012; note: potency is the fitted concentration of half-maximal effect; % of control where 0% means no effect; nearly all actives have a fitted effect of over 55% in size
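Readout is total intensity of Hoechst-stained nuclei, excited at 405 nm and collected at 500-530 nm. Compound treatment lasted 48 hr at 37 C in 5% CO2 before staining.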
KB-V1 cytotox: qHTS assay for MDR1-selective chemotherapeutics: Primary screen using the drug-selected MDR subline cells KB-V1. KB-V1 MDR cells viability, CellTiter-Glo, 72 h. Potency, µM (highest dose often 46.1 µM), usual class: cytotoxic. 400,000 tested, 3.4% active. AID 1347076, 2019; note: potency is the fitted concentration of half-maximal effect; % is set by controls: 0 for no effect and ±100 for the full control effect; nearly all actives have a fitted effect of over 60% in size
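Following 72 h at 37 degrees C with compound, KB-V1 cell viability was read by CellTiter-Glo luminescence, medium being phenol-red-free DMEM plus 10% FBS; concentration-response parameters came from normalized, curve-fitted qHTS data.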
S-ASM inh: Inhibitors of Secretory Acid Sphingomyelinase (S-ASM): qHTS; AID 504937, 2011; Sphingomyelin phosphodiesterase (Homo sapiens), P17405; placental ASM, HMU-PC fluorogenic substrate, 60 min; 340,000 tested, 0.006% active; Potency, µM (highest dose often 57.5 µM), for the others: at the top dose activity change, negative = inhibition, hits mostly inhibitors; note: potency is the fitted concentration of half-maximal effect
Target sequence (P17405 47-631 limits assumed): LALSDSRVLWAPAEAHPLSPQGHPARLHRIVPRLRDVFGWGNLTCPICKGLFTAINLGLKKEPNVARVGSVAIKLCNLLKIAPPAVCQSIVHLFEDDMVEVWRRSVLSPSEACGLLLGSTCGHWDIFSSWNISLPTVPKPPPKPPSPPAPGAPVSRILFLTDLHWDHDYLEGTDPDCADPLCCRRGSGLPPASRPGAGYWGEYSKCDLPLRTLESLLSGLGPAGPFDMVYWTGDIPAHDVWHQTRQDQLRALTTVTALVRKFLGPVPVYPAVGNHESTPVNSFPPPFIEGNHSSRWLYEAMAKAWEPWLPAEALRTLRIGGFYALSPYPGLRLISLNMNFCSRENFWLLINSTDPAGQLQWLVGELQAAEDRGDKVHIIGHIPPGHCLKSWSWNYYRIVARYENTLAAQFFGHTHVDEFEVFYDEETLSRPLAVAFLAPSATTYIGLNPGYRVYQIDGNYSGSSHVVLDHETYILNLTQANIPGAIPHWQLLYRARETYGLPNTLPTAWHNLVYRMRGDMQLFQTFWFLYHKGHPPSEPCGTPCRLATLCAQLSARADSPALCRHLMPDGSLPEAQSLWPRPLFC
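Human placenta-derived ASM enzyme was preincubated with compound for 10 minutes at room temperature, then given fluorogenic substrate HMU-PC0 (9 uM final) for 60 minutes at 37 °C; a pH 10 stop preceded fluorescence reading at Ex 386/Em 447 nm.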
Giardia kill: Small Molecules that selectively kill Giardia lamblia: qHTS. Giardia lamblia trophozoite viability. activity change, % at 7.66 µM, hits read low. 340,000 tested, 0.15% active. AID 540267, 2011; in the data active = activity change below about -80%; inconclusive = between about -30% and that limit;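 note: parasites exposed to compound for two days anaerobically before the ATP read; % is set by controls: 0 for no effect and ±100 for the full control effect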
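Trophozoites 100 cells/well + cpd; 48 hrs, 37 deg C, anaerobic. ATPLite 1-Step added, 15-30 min RT, luminescence read (ATP-based viability).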
KB-3-1 cytotox: qHTS assay for MDR1-selective chemotherapeutics: Primary screen using the parental adenocarcinoma cell KB-3-1. Potency, µM (doses to about 46.1 µM), hits mostly cytotoxic. 400,000 tested, 1.4% active. KB-3-1 viability, CellTiter-Glo ATP luminescence, 72 h. AID 1347075, 2019; note: potency is the fitted concentration of half-maximal effect; % is set by controls: 0 for no effect and ±100 for the full control effect; nearly all actives have a fitted effect of over 60% in size
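Parental KB-3-1 viability, qHTS format: 72 h compound exposure, 37 °C; CellTiter-Glo; media-only wells and DMSO plates as controls; concentration-effect fits on corrected data.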
The depositor's hits bear a star; i = inactive; ? = inconclusive; nt = not tested or not shown; [ ] = remark or other dose. Unless noted, calls come from the whole dose curve; as a rule, active = well fitted curve in the direction sought with a large enough effect; inconclusive = small, poorly fitted or top-dose-only effect, or another doubt; inactive = no such curve, though single readings can be large; an effect the other way counts as inactive or inconclusive.

SMILES	MCF10A rereplic	SW480 rerep	KB-V1 cytotox	S-ASM inh	Giardia kill	KB-3-1 cytotox
COc1ccc(CNC(=S)N/N=C/c2ccncc2)cc1	?	-6%	i	0%	-15	i
CCN(CC)S(=O)(=O)c1cccc(NC(=O)c2ccc(Br)cc2)c1	8%	3%	6.5µM*	-8%	20	i
CCN1CCN(c2nc3ccccc3nc2C(C#N)S(=O)(=O)c2ccc(C)cc2)CC1 (centres undefined)	4%	-4%	i	1%	19	?
Cc1ccc2cc3c(NC(=O)c4ccco4)nn(C)c3nc2c1	18µM*	?	?	296%	20	?
CCSc1cnn(-c2ccccc2)c(=O)c1Cl	?	?	i	0%	11	i
COc1ccc(CN2C(=O)N(c3ccccc3)C(=O)C2c2ccccc2)cc1COc1ccc(NC(C)=O)cc1 (centres undefined)	nt	nt	nt	nt	6	nt
COC(=O)c1ccccc1NC(=O)Cn1c(=O)n(CCCCC(=O)NCc2ccc3c(c2)OCO3)c(=O)c2ccccc21	nt	nt	i	nt	nt	i
Clc1ccc(-c2nnc(Sc3nc4ccccc4o3)c3ccccc23)cc1	?	-4%	i	-8%	-6	?
O=C1CCC[C@@H]2[C@@H](Cc3ccccc3)[C@H](N3CCN(c4ccccc4)CC3)C[C@@H]3CCN1[C@@H]32	?	-4%	i	1%	16	?
COc1ccc(OC)c(Nc2c3c(nc4ccccc24)CCC3)c1	3.3µM*	4.1µM*	3.7µM*	3%	10	1µM*
C=CCNC(=O)CSc1nc2sc3c(c2c(=O)n1CCC)CCC3	1%	0%	i	-15%	28	i
O=C(C[n+]1ccnc2ccccc21)c1ccc(Br)cc1	nt	nt	i	nt	nt	i
Cc1ccc(C(=O)N/N=C/c2cn(Cc3ccccc3)c3ccccc23)cn1	?	?	?	-12%	38	16µM*
Cc1ccc(OCCN2CCN(c3ncnc4sc(C)c(C)c34)CC2)cc1	23µM*	?	i	-4%	-2	?
CCOC(=O)Nc1nc2ccc(Cn3cccc3)cc2[nH]1	3.3µM*	1.3µM*	1.2µM*	3%	-7	0.58µM*
COC(=O)/C=C/c1ccsc1NC(C)=O	1%	9.2µM*	i	3%	-14	i
CC(CC(=O)Nc1cc([N+](=O)[O-])ccc1Cl)c1ccccc1 (centres undefined)	0%	-2%	?	-2%	25	i
CCc1ccc(Nc2cnn(-c3nc4ccccc4s3)c(=O)c2Cl)cc1	8%	-4%	13µM*	?	2	i
O=C1NC(c2ccc3c(c2)OCO3)Nc2ccccc21 (centres undefined)	?	?	?	95%	-9	?
CCCn1nc(NC(=O)COC)c2cc3cccc(C)c3nc21	10%	3%	i	i	4	i
Cc1ccc(S(=O)(=O)C(C#N)c2nc3ccccc3nc2N2CCCC2)cc1 (centres undefined)	?	7%	18µM*	214%	8	i
C=CCc1cc(C(=O)N2CCCCC2)ccc1O	-1%	1%	21µM*	1%	0	?
Cc1cc(Nc2cccc([N+](=O)[O-])c2)n2c(nc3ccccc32)c1C#N	6.3µM*	?	3.3µM*	-6%	7	5.2µM*
O=[N+]([O-])c1ccc(Cl)c(CN2CCN(c3ncc(Cc4ccccc4)cn3)CC2)c1	nt	nt	5.2µM*	nt	nt	?
CN=C(NC#N)NCCSCc1csc(N=C(N)N)n1	6%	-7%	nt	nt	nt	nt
SMILES	MCF10A rereplic	SW480 rerep	KB-V1 cytotox	S-ASM inh	Giardia kill	KB-3-1 cytotox
CC(C)CNC(=S)Nc1ccc(Oc2ccccc2)cc1	8.2µM*	-7%	16µM*	3%	7	21µM*
Cc1ncc([N+](=O)[O-])n1CCOC(=O)c1cc(Cl)cc(Cl)c1N	4%	-2%	i	8%	-86*	i
CS(=O)(=O)N(CC(=O)Nc1ccccc1-c1ccccc1)c1cccc(F)c1	0.65µM*	-11%	i	-3%	8	i
CN1C(=O)[C@@](O)(c2cn(C)c3ccccc23)c2cc(F)ccc21	nt	nt	i	nt	nt	i
CCc1ccc(CNC(=O)c2ccc3nc(SCc4ccc(F)cc4)n(C)c3c2)cc1	nt	nt	i	nt	nt	i
O=C(NCc1nc2ccccc2[nH]1)C1=C[C@@H](C2CCCCC2)C[C@@H](OCCCCO)O1	-11%	4%	i	-4%	26	i
Nc1cc(=O)[nH]c(SCCSc2ccc(F)cc2)n1	13%	-2%	?	0%	14	?
C=C(C)CNC(=S)N/N=C(\C)c1ccc(OC)cc1	8%	18%	16µM*	1%	?	?
CC(C1=C(CCN(C)C)Cc2ccccc21)c1ccccn1 (centres undefined)	-2%	0%	16µM*	4%	4	i
COc1cccc(C2=CC(=O)C[C@H](c3ccc(Cl)cc3)C2)c1OC	23µM*	0%	i	34%	2	i
COc1ccc(N(C(=O)c2ccncc2)S(=O)(=O)c2ccc(Cl)cc2)cc1	5%	-2%	i	2%	?	i
CCN(CC)c1ccc2c(C)cc(=O)oc2c1	26µM*	?	?	i	-10	i
N#Cc1c(N)oc(-c2ccc3c(c2)OCO3)c1-c1ccc2c(c1)OCO2	10%	5%	16µM*	16%	8	i
